Paper PMC4552634, “A New Set of Chemical Starting Points with Plasmodium falciparum Transmission-Blocking Potential for Antimalarial Drug Discovery” (PLoS ONE, 2015)
Read-outs that look alike come from different tables or passages of the source. Hit rate of the full screen: of about 13,000 compounds, about 3,200 (25%) showed an effect of 50% or more. The list shows a part of the results.

System: P. falciparum stage V gametocytes
Design: BacTiter-Glo ATP luminescence viability of purified stage V gametocytes in 384-well plates, per cent inhibition versus DMSO
Details: 48 h, 5 µM, inhibitor

SMILES | % Inhibition | % Inhibition (% Inhibition)
Cc1nccn1CCNC(=O)CN1CCC2(CCC1=O)CC(=O)c1ccccc1O2 (centres unmarked) [TCMDC-125379] | -42.89% | 
Cc1nc2nc(N)nc(N)c2c(C)c1Cc1ccc(Cl)cc1 [TCMDC-137659] | 18.29% | 
Cc1nc2ccc(-c3nc4ccc(N)cc4[nH]3)cc2[nH]1 [TCMDC-123723] | -56.67% | 
Cc1cccc2[nH]c(-c3cccc(-c4ccc(NC(=O)c5cnn6cccnc56)cc4)c3)nc12 [TCMDC-136868] | -35.86% | 
O=C(Nc1ccc(Cl)cc1)c1ccc(CN2CCCN(Cc3ccccc3)CC2)cc1 [TCMDC-136401] | -26.98% | 
COc1cc(/C=C/C(=O)NC2CCC(CN3CCC(c4c[nH]c5ccccc45)CC3)CC2)ccc1O (centres unmarked) [TCMDC-139766] |  | -65.69%
CNC(=O)c1ccc2nc(-c3ccc(-c4ccccc4)cc3)n(CC3CCN(CC4CCCC4)CC3)c2c1 [TCMDC-136523] | 25.32% | 
N#Cc1cccc(C(=O)Nc2cccc(-c3ccc(C(=O)NCCCN4CCOCC4)cc3)c2)c1 [TCMDC-133694] | -17.34% | 
O=c1cc(NCCCNCc2sc(Br)nc2Br)[nH]c2ccccc12 [TCMDC-140422] | -16.17% | 
CNC(=O)c1cnc(Nc2ccc(N3CCN(C)CC3)cc2)nc1Nc1ccccc1OC [TCMDC-141382] | -26.7% | 
COc1ccc(C=CC(=O)NC2CCC(CN3CCC(c4c[nH]c5ccccc45)CC3)CC2)cc1 (centres unmarked) [TCMDC-139933] |  | 46.2%
CCCc1cc(Cc2cnc(N)nc2N)cc(CCC)c1OCCCCC(=O)OC [TCMDC-137290] | -38.14% | 
COCCNCc1cccc(-c2ccc3c(Nc4ccc(Oc5cccnc5)cc4)ccnc3c2)c1 [TCMDC-138487] | 75% | 
COc1cc(NC(=O)c2nn(CCCN3CCC4(CC3)C(=O)NCN4c3ccccc3)cc2-c2ccc(Cl)c(Cl)c2)cc(OC)c1OC [TCMDC-141726] | -40.66% | 
CC(C)CNCc1cccc(-c2ccc(CNc3ccc4ncccc4c3)cc2)c1 [TCMDC-140722] | 48.08% | 
CCN(CC)CCN(Cc1ccc(-c2ccc(C(F)(F)F)cc2)cc1)C(=O)Cn1c(CCc2ccc(F)c(F)c2F)nc(=O)c2ccccc21 [TCMDC-140952] | 68.69% | 
O=C(/C=C/c1cccc2ccccc12)NC1CCC(CN2CCC(c3c[nH]c4ccccc34)CC2)CC1 (centres unmarked) [TCMDC-139706] |  | -11.81%
c1ccc(CN2CCC(Nc3ccc(-c4cn[nH]c4-c4ccccn4)nc3)CC2)cc1 [TCMDC-138750] | 73.03% | 
COc1ccc(C=CC(=O)NC2CCC(CN3CCC(c4c[nH]c5ccccc45)CC3)CC2)cc1 (centres unmarked) [TCMDC-139949] |  | 103.1%
CN(C)c1ccc(-c2csc(C(=O)NCC3CCN(CC4CCCCC4)C3)c2)cc1.O=C(O)C(F)(F)F (stereo not drawn) [TCMDC-134424] | 97.4% | 
Cc1cccc2[nH]c(-c3cccc(-c4ccc(NC(=O)C(=O)c5cccn5C)cc4)c3)nc12 [TCMDC-136909] | 70.67% | 
CC(C)c1nc(N2CCN(C(=S)NCc3ccccc3)CC2)c(C#N)c2c1COC(C)(C)C2 [TCMDC-124093] | 85.74% | 
O=C(NCc1ccco1)c1ccc(S(=O)(=O)c2ccc(Cl)cc2)cc1 [TCMDC-124393] | 65.45% | 

SMILES | % Inhibition | % Inhibition (% Inhibition)
CN1CCC(Oc2ccc(CN3CC[C@H](NC(=O)c4ccc(F)c(F)c4)C3)c3ccccc23)C1 (some centres unmarked) [TCMDC-135278] | 72.64% | 
Cc1cc(N2CCCC2)nc(Nc2ccc(NC(=O)COc3ccccc3)cc2)n1 [TCMDC-124969] | -41.99% | 
COc1cccc(/C=C/C(=O)NC2CCC(CN3CCC(c4c[nH]c5ccccc45)CC3)CC2)c1 (centres unmarked) [TCMDC-139718] |  | 98.17%
FC(F)(F)COc1ccc(CCNCCCCNCCc2ccc(OCC(F)(F)F)c3ccccc23)c2ccccc12 [TCMDC-137282] | 101.8% | 
Cc1cc(C=C2SC(=Nc3ccccc3)N(C3CCCC3)C2=O)c(C)n1-c1ccc(Cl)cc1 [TCMDC-125698] | -5.321% | 
COc1cccc(C(=O)Nc2sc3c(c2C(N)=O)CCCC3)c1OC [TCMDC-123542] | -31.1% | 
Nc1nc(N)c2c(ccc3ccccc32)n1 [TCMDC-131942] | 19.03% | 
O=C(Nc1ccc(-c2nc3ccccc3[nH]2)cc1)C1CCN(Cc2ccc(F)cc2)CC1 [TCMDC-124680] | 4.478% | 
Cc1cc2nc(-c3cc(-c4cccc(NS(C)(=O)=O)c4)cnc3N)[nH]c2cc1C [TCMDC-133558] | -28.88% | 
O=C(/C=C/c1cccc2ccccc12)NC1CCC(CN2CCC(c3c[nH]c4ccccc34)CC2)CC1 (centres unmarked) [TCMDC-139721] |  | -23.68%
COc1cc(/C=C/C(=O)NC2CCC(CN3CCC(c4c[nH]c5ccccc45)CC3)CC2)ccc1O (centres unmarked) [TCMDC-139756] |  | -29.87%
CC(CCNc1c2ccccc2nc2ccccc12)N1CCN(C)CC1 (centres unmarked) [TCMDC-138011] | 98.03% | 
Oc1ccc2c(c1NCC1CCCCC1)CCCC2 [TCMDC-138157] | -18.15% | 
COc1ccc(-c2onc(C(F)(F)F)c2-c2ccc(Br)cc2)c(O)c1 [TCMDC-125235] | 3.062% | 
COc1cccc(CCNc2nc(NCc3ccccc3)c3cc(OC)c(OC)cc3n2)c1 [TCMDC-135267] | 71.62% | 
COc1cccc(OC)c1C(=O)Nc1cccc(-c2nn3ccccc3c2-c2ccnc(Nc3cccc(F)c3)n2)c1 [TCMDC-135847] | -55.46% | 
CCCN(Cc1nnc(-c2cccs2)o1)C(=O)CSc1nnnn1-c1ccc(C)c(C)c1 [TCMDC-125240] | 7.835% | 
C=CCN1CCC(N(Cc2cccc(Oc3ccccc3)c2)C(=O)C(c2ccccc2)c2ccccc2)CC1 [TCMDC-139601] | 20.39% | 
CN=C(N)c1ccc(NC(=O)c2ccc(C(=O)Nc3ccc(C(N)=NC)cc3)cc2)cc1 [TCMDC-137214] | -8.132% | 
O=C(NCc1cccc(F)c1)Nc1cccc(-c2ccc(-c3nc4ccc(F)cc4[nH]3)cc2)c1 [TCMDC-133293] | 6.951% | 
CCC[C@@H]([C@@H](Cc1ccc(C)s1)C(=O)N[C@@H](CNC(C)=O)C(=O)Nc1nccs1)N(O)C=O [TCMDC-138137] | -97.54% | 
Nc1nccc2ccc(OC3CCCCC3)cc12 [TCMDC-136543] | 27.41% | 
CC(=O)Nc1sc(C)c(C)c1CN1CCc2ccccc2C1 [TCMDC-124498] | -41.39% | 

SMILES | % Inhibition | % Inhibition (% Inhibition)
COc1ccc(N2C(N)=NC(N)=NC2(C)C)cc1 [TCMDC-124269] | -3.695% | 
COc1cccc(/C=C/C(=O)NC2CCC(CN3CCC(c4c[nH]c5ccccc45)CC3)CC2)c1 (centres unmarked) [TCMDC-139703] |  | 100.1%
O=C(Nc1ccc(Cl)cc1)N[C@H]1CCN(Cc2ccc(OCCCN3CCCCC3)cc2)C1 [TCMDC-141787] | 90.53% | 
CCC(C)(C)NC(C)C(O)c1ccc(C(F)(F)F)cc1 (centres unmarked) [TCMDC-138152] | -4.943% | 
CCc1cc(Br)c(CNCCCNc2cc(=O)c3ccccc3[nH]2)s1 [TCMDC-140745] | -24.29% | 
O=C(Nc1ccc(-c2nc3ccccc3[nH]2)cc1)C1CCN(Cc2ccccc2)CC1 [TCMDC-124891] | -65.72% | 
CC(C)C(NC(=O)Cc1cccc2ccccc12)C(=O)Nc1cccc(C#N)c1 (stereo not drawn) [TCMDC-125329] | -6.888% | 
Cc1cc(N2CCCC2)nc(Nc2ccc(NC(=O)c3cccc(F)c3)cc2)n1 [TCMDC-124709] | -4.91% | 
CCOc1ccc(NC(=O)c2ccc(NCCCN3CC(C)CC(C)C3)c([N+](=O)[O-])c2)cc1 (centres unmarked) [TCMDC-125692] | 30.09% | 
OC1(Cc2ccccc2)CCN(Cc2cccc(-c3c[nH]c4nc(NC5CCCC5)ncc34)c2)CC1 [TCMDC-133773] | -59.82% | 
COc1cccc(CNC(=O)c2ccnc(-c3ccc(CNCCOc4ccccc4)cc3)c2)c1 [TCMDC-134501] | 1.442% | 
Cc1nc2nc(N)nc(N)c2c(C)c1Cc1cccc(C(N)=O)c1 [TCMDC-137643] | 17.6% | 
CCCC(C)Nc1nc(C)cc(N[C@@H](Cc2ccccc2)C(=O)NCc2ccc(C)cc2)n1 (stereo partly drawn) [TCMDC-134894] | -11.47% | 
O=C(Nc1cccc(-c2ccc(-c3nc4ccc(C(F)(F)F)cc4[nH]3)cc2)c1)c1ccoc1 [TCMDC-136848] | -29.98% | 
CN1CCCN(Cc2cccc(-c3cccc(NC(=O)c4cccc(Cl)c4)c3)c2)CC1 [TCMDC-132657] | -0.3892% | 
O=C(Nc1ccc(Cl)cc1)N1CCN(C2CCCCC2)CC1 [TCMDC-125819] | 10% | 
CC(CC(=O)NCC1(c2ccc(F)cc2Cl)CCOCC1)C(=O)c1ccc(Cl)cc1 (centres unmarked) [TCMDC-134256] | 68.04% | 
Cc1cc(-c2ccnc(Nc3cccc(C#N)c3)n2)cc(C)c1O [TCMDC-133719] | -73.96% | 
CCn1c(/C=C/c2cc(Br)ccc2O)nc2ccccc2c1=O [TCMDC-124092] | 7.095% | 
CC(=O)Nc1ccc2[nH]cc(C3CCN(CC4CCN(C(=O)/C=C/c5ccc(Cl)c(Cl)c5)CC4)CC3)c2c1 [TCMDC-139853] | 21.75% | 
COc1cc(Cc2cnc(NCCN3CCNCC3)nc2N)ccc1OCc1ccc(C(F)(F)F)cc1 [TCMDC-138704] | 48.16% | 
O=C(NC1CCN(Cc2ccccc2)CC1)c1ccc(CNC2CCN(Cc3ccccc3)CC2)cc1 [TCMDC-140787] | 27.85% | 
